Screens (PubChem)
PfG6PD inh: PfG6PD enzyme inhibitors, primary screen, biochemical, fluorescence intensity, uHTS; PfGluPho enzyme, NADPH resazurin-diaphorase fluorescence; inhibition, % at 20 µM; glucose-6-phosphate dehydrogenase-6-phosphogluconolactonase (Plasmodium falciparum 3D7); 350,000 tested, 0.78% active; AID 504690, 2011;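 active means inhibition reaching at least a set limit at 20 µM in the primary screen, cut at about 59% in these data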;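 further: 0% = DMSO wells with substrate and 100% = DMSO wells lacking glucose-6-phosphate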
Neddylation inh: inhibitors of cullin neddylation, primary screen, biochemical, TR-FRET, uHTS, NAE and Ubc12. calls only at 25 µM. NEDD8-conjugating enzyme Ubc12 (Homo sapiens) + NEDD8-activating enzyme E1 regulatory …. 360,000 tested, 0.58% active; in the data active means inhibition above about 36%
proKLK7 act: proKLK7 zymogen activators, primary screen, biochemical, fluorescence intensity; 370,000 tested, 0.9% active; Kallikrein-7 (Homo sapiens), P49862; activation, % at 7 µM; purified proKLK7, EDANS-DABCYL substrate fluorescence; 100% is mature enzyme control, 0% vehicle; AID 652039, 2013;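 active means activation above the mean of all tested compounds plus 3 SD, computed per campaign excluding outliers beyond control limits, cut at about 13% in these data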
FAS TE block: FAS thioesterase domain inhibitors, primary screen, biochemical, fluorescence intensity, uHTS. AID 602261, 2012. 360,000 tested, 0.67% active. recombinant FAS-TE, OMFH fluorogenic substrate, fluorescence endpoint. Fatty acid synthase (Homo sapiens), P49327. inhibition, % at 15 µM;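 active means compounds whose normalised, plate-corrected inhibition of enzyme fluorescence in the single-dose primary screen is 50% or more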;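 further: 0% = DMSO with enzyme and 100% = substrate without enzyme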
Neddyl inh conf: blockade of NEDD8 conjugation to cullin – biochemical, TR-FRET, single concentration, confirmation | calls only at 25 µM | shares compounds with Neddylation inh | TR-FRET cullin neddylation biochemical assay | 1,800 tested, 13% active | AID 652217, 2013; in the data active means inhibition above about 40%;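 further: neddylation substrate is the cullin 1 ring ligase complex with SKP2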
* hit, by the source's call; i = inactive; x = not tested or not shown; + = active, no number. Sampled rows, rich in hits. Any-hit rate of the full collection: about 2.7%.

SMILES	PfG6PD inh	Neddylation inh	proKLK7 act	FAS TE block	Neddyl inh conf
O=C(COc1ccc2ccc(=O)oc2c1)Nc1ccc(N2CCCCC2)cc1	6	+	-4	-2	x
CC1=C2NC(N)=[N+](Cc3ccc4c(c3)OCO4)CC2n2c(=O)n(-c3ccccc3)c(=O)n2C1 (stereo unspecified)	x	x	0	x	x
CS(=O)(=O)N[C@@H]1C[C@@H]2O[C@H](CO)CC[C@@H]2O[C@@H]1CCc1ccc(/C=C/c2ccccc2)cc1	x	x	0	x	x
COc1ccc(NC(=S)NC(NC(=O)c2ccccc2Cl)C(Cl)(Cl)Cl)c([N+](=O)[O-])c1 (stereo unspecified)	11	i	0	18	x
Clc1ccc(-c2nnnn2-c2ccc(Cl)cc2)cc1	5	i	0	18	x
O=C(c1cc(Cl)cc(Cl)c1)N1CCC(Oc2cccnc2)CC1	x	x	0	x	x
O=c1c[n+]([O-])c2ccccc2n1OCc1ccccn1	0	+	-1	-17	i
CCOc1cc(C2C3=C(CCCC3=O)Nc3nc(C(=O)OC)nn32)ccc1OC (stereo unspecified)	9	i	2	-8	x
CCCC1Nc2ccc(C(=O)O)cc2C2C=CCC12 (stereo unspecified)	6	i	x	-7	x
Cc1ccc(NC(=S)NNC(=O)c2cnccn2)cc1	x	x	1	x	x
COc1ccc(C(=O)N/N=C\c2coc3ccc(Cl)cc3c2=O)cc1	7	i	0	15	x
CN[C@H]1C[C@H]2c3cc(-c4ccc5c(c4)OCO5)ccc3CCN2C[C@H]1[C@H](C)O	x	x	0	x	x
Cc1cc(C)nc(NC(=O)c2cc(-c3ccc4c(c3)OCO4)nc3ccccc23)c1	0	+	-32	18	x
O=S1(=O)c2ccc(N3CCN(Cc4ccccc4F)CC3)cc2Oc2ccccc2CN1Cc1cn(Cc2ccccc2C(F)(F)F)nn1	x	x	0	x	x
CC1Cc2ccccc2N1C(=O)c1cc2c(=O)n3ccccc3nc2n1C (stereo unspecified)	0	+	2	0	+
CC(C)(C)OC(=O)N1CCC2(CC1)Oc1ccc(F)cc1C(=O)C21CC(c2cccnc2)=NO1 (stereo unspecified)	0	i	0	4	x
COc1cc(F)ccc1-c1csc(C(NC(C)=O)c2ccccc2)n1 (stereo unspecified)	x	i	0	1	x
CCOc1ccc2oc(C(=O)NCC3CCCO3)c(C)c2c1 (stereo unspecified)	-1	+	0	-1	+
COc1ccc2cc(/C=N/O)c(Cl)nc2c1	1	i	0	-8	x
CCCCOCCCNC(=O)C[C@H]1C(=O)N(CCCOC)C2=CCCCC[C@]21C(=O)OC	x	x	-1	x	x
COc1cc(NC(=O)c2cc(-c3ccco3)on2)c(OC)cc1Cl	-6	+	-1	-4	i
COc1ccc(Cn2cc(CN3[C@H](Cc4ccccc4)COc4cc(Br)ccc4S3(=O)=O)nn2)cc1	x	x	1	x	x
CSc1cnc2c(=O)n(C)c(=O)[nH]c2n1	-6	+	-179	-7	x
COc1cc(/C=N/NC(=O)C(Cc2c[nH]c3ccccc23)NC(=O)OCC(C)C)cc([N+](=O)[O-])c1O (stereo unspecified)	-2	i	0	7	x
Cc1ccc(-n2nc3ccc(NC(=O)C(C)C)cc3n2)cc1	-7	+	0	-8	i
SMILES	PfG6PD inh	Neddylation inh	proKLK7 act	FAS TE block	Neddyl inh conf
CCOC(=O)c1cc2c(=O)n3cccc(C)c3nc2n(Cc2ccco2)c1=NC(=O)c1ccc(C)cc1	0	i	x	-6	x
CCc1nnc(NC(=O)CSc2nnc(-c3ccccc3O)n2-c2ccc(C)cc2C)s1	-46	+	0	13	i
COc1cc(NC(=O)CSc2nnc3ccccn23)cc(OC)c1OC	14	i	0	-12	x
COC(=O)C1CN(Cc2cn(Cc3ccc(OC)cc3)nn2)CCS(=O)(=O)N1Cc1ccc(C)cc1 (stereo unspecified)	x	x	0	x	x
O=C1NCCOc2ccccc21	x	x	0	x	x
NNC(=O)c1oc2nc(-c3ccccc3)cc(-c3ccccc3)c2c1N	2	+	-4	1	i
COCCCNC(=O)CCC(=O)Nc1ccc2nc(N3CCOCC3)cc(C)c2c1	4	x	5	-9	x
COc1ccc(/C=N/NC(=O)c2cc(-c3ccccc3OC)nc3ccccc23)cc1COC(C)=O	-22	+	-47	20	x
S=c1[nH]c2nc(Cl)c(Cl)nc2[nH]1	12	+	0	-2	+
CC(C)(C)n1nnnc1SCC(=O)Nc1nn(-c2ccccc2)nc1C(N)=O	-13	+	1	-5	i
Cc1csc(NC(=O)c2cc(=O)[nH]c3ccc(S(=O)(=O)N4CCOCC4)cc23)n1	12	+	2	2	x
CCN1Cc2nnn(Cc3ccc(C)cc3)c2-c2ccccc2S1(=O)=O	x	x	0	x	x
C(=C\c1ccc2nncn2c1)/c1ccccc1	x	+	0	-20	+
CC(=O)N1[C@@H](CO)[C@@H](c2ccc(-c3cccc(F)c3)cc2)[C@@H]1CNCC1CCC1	x	x	0	x	x
COc1ccc(-c2nc3c4ccccc4ccn3c2CN2CCCCC2)cc1OC	22	+	0	11	i
CC(C)[N+]1=C2C=CC=CC=C2SC12C([N+](=O)[O-])=CC(=[N+]([O-])[O-])C=C2[N+](=O)[O-] (stereo unspecified)	14	+	0	-5	i
COc1ccc(-c2cc(C(=O)NCC(c3ccco3)N(C)C)c3ccccc3n2)cc1OC (stereo unspecified)	5	+	-1	-2	i
Cc1cc(-c2ccccc2)nc(N(C)N)c1S(C)(=O)=O	-6	+	3	-4	i
Cc1cc(=O)oc2cc(OCC(O)Cn3ccnc3)ccc12 (stereo unspecified)	-6	+	-3	-6	i
COc1ccc(NC(=O)c2oc3ccccc3c2NC(=O)c2ccc3c(c2)OCO3)cc1	1	+	-1	37	i
CC(C)NC(=O)Nc1ccc2c(c1)C(=O)N([C@H](C)CO)C[C@H](C)[C@@H](CN(C)Cc1ccc(C(F)(F)F)cc1)OCCCC[C@H](C)O2	25	i	0	6	x
O=C(Cn1nnc(-c2cc(C(F)(F)F)cc(C(F)(F)F)c2)n1)NNC(=S)Nc1ccc(Cl)cc1	-28	+	0	29	i
O=C(Nc1cccc2c1[nH]c(=O)c1ccccc12)C(F)(F)F	9	i	-1	-10	x
Nc1c(C(=O)Nc2ccc3c(c2)OCCO3)nnn1Cc1cccc(F)c1	17	+	-5	0	i
COC(=O)c1[nH]c2cccc(OC)c2c1NC(=O)CCN1CCC(C)CC1	10	x	2	-11	x
COc1ccc2c(c1)CN1CN(Cc3ccc(F)cc3)S(=O)(=O)CC21 (stereo unspecified)	x	x	0	x	x
CS(=O)(=O)Nc1ccc(-c2cccc3nccn23)cc1	x	x	-41	-13	x
COc1ccc(CNCC#Cc2ccccc2)cc1	x	x	0	x	x
